Data on 9 compounds can be found in PubChem BioAssay (NCI).

Some test systems named below: SK-MEL-2 melanoma; SN12C renal; UO-31 renal; TK-10 renal; ACHN renal; CAKI-1 renal; CCRF-CEM leukemia; MOLT-4 leukemia; SR leukemia; RPMI-8226 leukemia; OVCAR-8 ovarian; OVCAR-5 ovarian; OVCAR-4 ovarian; IGROV1 ovarian; HS 578T breast; NCI/ADR-RES ovarian; SK-OV-3 ovarian; OVCAR-3 ovarian; A498 renal.
Experiment in all cases: NCI-60 one-dose screen, 48 h (100 = growth as untreated, 0 = no growth, -100 = all killed)
Conditions in all cases: 10 µM unless noted

This is part of a sample that, as a whole, favours compounds with a hit. Of some 83,000 tested, about 20% had one in any assay.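 For each line, cells grew in 96-well plates with the test compound present at a single concentration for 48 hours.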 A number with no mark means an inactive call. The source made the active and inactive calls. How the source made its calls: active means growth percent below 10; inactive means the rest.

Regarding `COc1ccc(NC(=O)CSc2nc3ccccc3c(=O)n2Cc2cc(OC)c(OC)c(OC)c2)cc1`, the growth with SK-MEL-2 melanoma was 93%; with SN12C renal, 79.6%; in the assay with UO-31 renal it was 73.5%; in the assay on TK-10 renal it was 96.5%; in the assay with ACHN renal it was 80.6%; in the assay with CAKI-1 renal it was 95.6%. For the same compound, the growth with CCRF-CEM leukemia was 90.1%; with MOLT-4 leukemia it was 68.8%; with SR leukemia it was 82.3%; in the assay with RPMI-8226 leukemia, 86%; with OVCAR-8 ovarian, 91.9%; in the assay with OVCAR-5 ovarian, 102%. Further, the growth is 82.8% in the assay on OVCAR-4 ovarian, 99% in the assay with IGROV1 ovarian, 96.1% in the assay with HS 578T breast and 84% in the assay with NCI/ADR-RES ovarian.

`CN1C(=O)[C@H]2c3c1cccc3[C@@]13NC(=O)O[C@H]1[C@H](CCC3(C)C)C2(C)C`: the growth in the assay on SK-MEL-2 melanoma was 92.8%; in the assay with SN12C renal, 93.3%; with UO-31 renal, 84.6%; in the assay on TK-10 renal it was 87.2%; in the assay with ACHN renal, 94.2%; in the assay with CAKI-1 renal, 94.4%. For the same compound, the growth with CCRF-CEM leukemia was 94.5%; with MOLT-4 leukemia it was 79.4%; in the assay with RPMI-8226 leukemia it was 97%; in the assay with OVCAR-8 ovarian, 96.1%; in the assay on OVCAR-5 ovarian, 101%; in the assay on OVCAR-4 ovarian it was 99%. Moreover, the growth with SK-OV-3 ovarian is 120%; in the assay on IGROV1 ovarian, 107%; in the assay on OVCAR-3 ovarian it was 103%; with HS 578T breast it was 89.1%; in the assay on NCI/ADR-RES ovarian it was 98.8%.

Consider `COc1ccc(Cn2c(SC)nc(=O)n(Cc3ccc(Cl)cc3)c2=O)cc1`, for which the growth was 102% in the assay with SK-MEL-2 melanoma; 93.5% in the assay with SN12C renal; 68.3% in the assay with UO-31 renal; 96.3% in the assay with ACHN renal; 70.5% in the assay on CAKI-1 renal; 88.9% in the assay on A498 renal. The growth in the assay with CCRF-CEM leukemia is 97.7%; in the assay on MOLT-4 leukemia, 95%; with SR leukemia, 84.4%; in the assay with RPMI-8226 leukemia, 92.8%; in the assay with OVCAR-8 ovarian, 96%; in the assay with OVCAR-5 ovarian, 92.1%. In addition, the growth in the assay with SK-OV-3 ovarian is 106%; in the assay with IGROV1 ovarian it was 102%; in the assay on OVCAR-3 ovarian, 102%; with HS 578T breast it was 94%; in the assay with NCI/ADR-RES ovarian it was 95.4%.

`Nc1c(C(=O)Nc2ccccc2)sc2nc3c(cc12)CCCCC3`: the growth in the assay on SK-MEL-2 melanoma is 12.6%; in the assay with SN12C renal, 45.3%; in the assay with UO-31 renal it was 21.5%; with TK-10 renal it was 21.6%; with ACHN renal, 30.3%; in the assay on A498 renal, -5.02% (active). In addition, the growth in the assay with CCRF-CEM leukemia is 2.92% (active); with MOLT-4 leukemia it was 29.2%; in the assay with SR leukemia, 17%; in the assay with RPMI-8226 leukemia, -29.6% (active); with OVCAR-8 ovarian it was 17.9%; in the assay with OVCAR-5 ovarian it was 43.8%. In addition, the growth is 15.3% in the assay with OVCAR-4 ovarian; 17.1% in the assay with SK-OV-3 ovarian; 36.2% in the assay on IGROV1 ovarian; 14.5% in the assay on HS 578T breast; 2.18% (active) in the assay with NCI/ADR-RES ovarian.

Consider `O=C(Nc1ccc(OCc2nnc(-c3ccc(Cl)cc3)o2)c(F)c1)Nc1ccc(Cl)c(Cl)c1`, for which the growth was 81.5% with SK-MEL-2 melanoma; 90.9% in the assay on SN12C renal; 56.3% in the assay on UO-31 renal; 77.5% in the assay with TK-10 renal; 3.37% (active) in the assay on ACHN renal; 67.9% in the assay on A498 renal. Besides, the growth is 51.7% with CCRF-CEM leukemia; 45.2% in the assay on MOLT-4 leukemia; 21.4% in the assay with SR leukemia; 57% in the assay on RPMI-8226 leukemia; 60.2% in the assay with OVCAR-8 ovarian; 66.6% with OVCAR-5 ovarian. In addition, the growth was 60.6% with SK-OV-3 ovarian; 66.5% in the assay on IGROV1 ovarian; 25.9% in the assay on OVCAR-3 ovarian; 32% in the assay on HS 578T breast; 65.2% with NCI/ADR-RES ovarian.

As to `CC(C)[C@H](CO)Nc1nc(Nc2ccc(C(=O)NCCNS(=O)(=O)c3cccc4c(N(C)C)cccc34)c(Cl)c2)c2ncn(C(C)C)c2n1`, the growth in the assay with SK-MEL-2 melanoma was -16.1% (active); in the assay on SN12C renal it was 12.1%; in the assay on UO-31 renal, 77.2%; in the assay with ACHN renal, 43.4%; in the assay on CAKI-1 renal it was 48.6%; in the assay on A498 renal it was -9.15% (active). Further, the growth with CCRF-CEM leukemia was -1.68% (active); in the assay with MOLT-4 leukemia, -12.1% (active); with SR leukemia, -10.7% (active); in the assay with RPMI-8226 leukemia, -41.9% (active); with OVCAR-8 ovarian, 9.87% (active); in the assay on OVCAR-5 ovarian, 49.4%. For the same compound, the growth in the assay on OVCAR-4 ovarian is 41.8%; with SK-OV-3 ovarian, 72.8%; with IGROV1 ovarian, -13.7% (active); in the assay with OVCAR-3 ovarian, 20.2%; in the assay on NCI/ADR-RES ovarian, 94.5%.

Turning to `O=C(O)c1cccc([N+](=O)[O-])c1/C=C/c1ccccc1`, the growth with SK-MEL-2 melanoma is 106%; in the assay with SN12C renal, 98.7%; in the assay on UO-31 renal, 92.9%; in the assay with ACHN renal, 110%; in the assay with CAKI-1 renal, 93.4%; in the assay on A498 renal, 89.1%. Further, the growth in the assay on CCRF-CEM leukemia is 103%; with MOLT-4 leukemia, 97.7%; with SR leukemia, 85.2%; with RPMI-8226 leukemia, 105%; with OVCAR-8 ovarian, 115%; in the assay with OVCAR-5 ovarian, 108%. In addition, the growth in the assay with OVCAR-4 ovarian is 83.2%; with SK-OV-3 ovarian it was 94.6%; with IGROV1 ovarian it was 94.8%; in the assay with OVCAR-3 ovarian, 103%; in the assay with NCI/ADR-RES ovarian, 103%.

Regarding `CC(C)C[C@H](NC(=O)[C@@H](Cc1ccccc1)n1ccc(Nc2ccccc2)cc1=O)B(O)O`, the growth in the assay with SK-MEL-2 melanoma is -14.9% (active); in the assay on SN12C renal it was -25.1% (active); in the assay with UO-31 renal, -44% (active); in the assay with TK-10 renal, -0.144% (active); with ACHN renal it was 20.9%; in the assay on A498 renal, -47.3% (active). In addition, the growth in the assay on CCRF-CEM leukemia is -5.5% (active); in the assay on MOLT-4 leukemia, -8.47% (active); in the assay with SR leukemia, 21%; in the assay on RPMI-8226 leukemia it was -16% (active); with OVCAR-8 ovarian it was 8.16% (active); in the assay with OVCAR-5 ovarian, 16%. For the same compound, the growth with OVCAR-4 ovarian was 33.9%; in the assay on SK-OV-3 ovarian, 46.1%; in the assay on IGROV1 ovarian, -35.1% (active); in the assay with OVCAR-3 ovarian, -61% (active); in the assay on HS 578T breast it was 22.8%; with NCI/ADR-RES ovarian it was 75%.

As for `COc1ccc(C(=O)/C=C/c2cc(C(=O)c3cc(OC)c(OC)c(OC)c3)ccc2OC)cc1`, the growth is 60.8% in the assay with SK-MEL-2 melanoma; 68.8% with SN12C renal; 53.7% in the assay on UO-31 renal; 107% in the assay on TK-10 renal; 41% in the assay on ACHN renal; 93.1% in the assay with A498 renal. Moreover, the growth with CCRF-CEM leukemia is 5.61% (active); with MOLT-4 leukemia, 10.5%; in the assay on SR leukemia, 6.69% (active); in the assay on RPMI-8226 leukemia, 14.6%; in the assay with OVCAR-8 ovarian it was 43.8%; in the assay on SK-OV-3 ovarian, 90%. The growth in the assay with IGROV1 ovarian was 62.2%; with OVCAR-3 ovarian, 60.6%; with HS 578T breast it was 62.5%; in the assay with NCI/ADR-RES ovarian it was 26.5%.
